About 83,000 compounds went through this panel and 20% of them were active in at least one assay; those are over-represented in the sample as a whole.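 48-hour exposure, single concentration, 96-well plates; percent growth endpoint where 0 means no net growth. Active: below 10.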 Values without a mark were called inactive. Calls of active or inactive are those of the source.
Legend:
Assay in all cases: NCI-60 one-dose screen, 48 h (100 = growth as untreated, 0 = no growth, -100 = all killed)
Conditions in all cases: 10 µM unless noted
NCI-H23 lung = system: NCI-H23 lung
NCI-H226 lung = system: NCI-H226 lung
NCI-H322M lung = system: NCI-H322M lung
HOP-62 NSCLC = system: HOP-62 NSCLC
NCI-H460 lung = system: NCI-H460 lung
HOP-92 NSCLC = system: HOP-92 NSCLC
NCI-H522 lung = system: NCI-H522 lung
A549/ATCC NSCLC = system: A549/ATCC NSCLC
786-0 renal = system: 786-0 renal
COLO 205 colon = system: COLO 205 colon

SMILES | growth (NCI-H23 lung) | growth (NCI-H226 lung) | growth (NCI-H322M lung) | growth (HOP-62 NSCLC) | growth (NCI-H460 lung) | growth (HOP-92 NSCLC) | growth (NCI-H522 lung) | growth (A549/ATCC NSCLC) | growth (786-0 renal) | growth (COLO 205 colon)
ClCC(Cl)C1CCC(Cl)C(Cl)C1 (stereo not given) | 105% | 119% | 107% | 111% | 107% | 105% | 102% | 98.2% | 96.8% | 109%
COc1ccc2c(ccc[n+]2C)c1 | 99.6% | 110% | 105% | 106% | 106% | 110% | 54.7% | 108% | 97.3% | 111%
OCC1CCC(O)C(CO)N1 (stereo not given) | 110% | 104% | 113% | 101% | 107% | 119% | 103% | 94.2% | 109% | 95%
O=c1[nH]c(=O)c2cc(Cl)cc(Cl)c2[nH]1 | 101% | 96.8% | 94.8% | 113% | 112% | 104% | 99.7% | 108% | 101% | 117%
O=C(O)Cc1cccc2ccccc12 | 121% | 117% | 105% | 106% | 109% | 103% | 95.7% | 99.8% | 111% | 113%
CCN(Cc1ccc(Cl)c(Cl)c1)c1ccc2nc(N)nc(N)c2c1C | -76.6% (active) | -62.2% (active) | -94.3% (active) | -74.2% (active) | -95.8% (active) | -90.9% (active) | -64.7% (active) | -55.9% (active) | -89.5% (active) | -96.1% (active)
C=COC(=O)CCOCC(CC)CCCC (stereo not given) | 105% | 98.7% | 98.7% | 97.3% | 106% | 111% | 109% | 89.6% | 91.2% | 111%
N#CCCN1C(=O)CCC1C(=O)O (stereo not given) | 109% | 113% | 112% | 119% | 107% | 109% | 85% | 103% | 107% | 115%
C=COC(=O)C(C)(C)C | 102% | 109% | 104% | 104% | 104% | 71.7% | 93.7% | 105% | 96.2% | 104%
CC(=O)c1cccc(NS(=O)(=O)c2ccc(C)cc2)c1 | 83.9% | 91% | 103% | 89.9% | 102% | 74.4% | 64.4% | 100% | 89.5% | 117%
CN(C)Cc1ccccn1 | 101% | 108% | 96.3% | 104% | 109% | 114% | 91.9% | 93.1% | 97% | 117%
C=C1SC(=Nc2c(C)cccc2C)N(c2nc(Cl)nc(Cl)n2)C12CCCCC2 | 103% | 104% | 85.4% | 105% | 110% | 105% | 82.9% | 96.2% | 99.9% | 109%
O=S(=O)(O)c1ccc(O)c(C2CCCCC2)c1 | 112% | 98.4% | 103% | 87.4% | 108% | 93.2% | 98.5% | 96.6% | 91.1% | 105%
CC12CCC3c4ccc(O)cc4CCC3C1CCC2=O (stereo not given) | 104% | 97% | 113% | 98.1% | 105% | 104% | 70% | 92.3% | 94.5% | 103%
CN(CCCN(C)CCC1CCCCC1)CCC1CCCCC1 | 64.1% | 66.9% | 94.6% | 57.3% | 29% | 21.3% | 69.6% | 83.7% | 53.2% | -81% (active)
CCOc1ccc2c(c1)c(C)cc(C)[n+]2CC | 43.5% | 82.8% | 83.2% | 80.7% | 109% | 54.2% | 46.1% | 45.4% | 79.4% | 65.5%
Cc1ccc(C)c(CCO)c1 | 117% | 91.8% | 108% | 92.4% | 105% | 68.3% | 97.8% | 92.6% | 97.2% | 105%
CCC(C)c1c(N)n(S(=O)(=O)c2ccc(C)cc2)oc1=O (stereo not given) | 108% | 111% | 123% | 112% | 105% | 105% | 90.1% | 108% | 119% | 124%
O=[N+]([O-])c1ccc(-c2nc(N(CCO)CCO)c3ccccc3n2)o1 | -64.9% (active) | -24.7% (active) | -31% (active) | -20.7% (active) | -41.6% (active) | -44.8% (active) | -54% (active) | -0.496% (active) | -40.4% (active) | -87.1% (active)
O=C(c1ccccc1O)N1CCCC1 | 99.3% | 94.5% | 101% | 89.7% | 105% | 94.5% | 76.1% | 74.9% | 95.9% | 103%
CC1(c2ccccc2)CO1 (stereo not given) | 108% | 109% | 125% | 97.2% | 115% | 95.7% | 99.2% | 103% | 102% | 114%
ClCc1cccc2c(CCl)cccc12 | 61.5% | 74.9% | -4.83% (active) | 54.5% | 16.7% | 89.4% | 79.4% | 57.7% | -74.3% (active) | 77.9%
COc1cc(N)c2ncccc2c1Cl | 104% | 96% | 97.9% | 102% | 109% | 101% | 81.8% | 103% | 95% | 116%
COc1cc2c(c(OC)c1OC)-c1ccc(SC)c(=O)cc1[C@@H](NC1OC(CO)C(O)C(O)C1O)CC2 (stereo not given in full) | 29.9% | 43.4% | 33% | 25.9% | 3.13% (active) | 77.9% | -16.8% (active) | 10.4% | 19.8% | -61.5% (active)
COC(=O)Cc1cc(COC(C)=O)ccc1C | 104% | 107% | 110% | 110% | 109% | 79% | 99.2% | 99.1% | 100% | 120%
Cc1ccc(OC(=O)c2ccccc2)cc1 | 114% | 100% | 123% | 97.7% | 106% | 130% | 91.8% | 98.7% | 112% | 96.1%
CCOP(=O)(NC(c1ccccc1)c1ccccc1)OCC | 108% | 103% | 99% | 95.5% | 107% | 89.7% | 113% | 106% | 102% | 100%
COC(=O)c1cccc([N+](=O)[O-])c1 | 96.3% | 103% | 103% | 79.4% | 108% | 95.1% | 101% | 94.9% | 104% | 112%

From PubChem BioAssay (NCI)
